Experimental findings from PubChem BioAssay AID624173 (National Center for Advancing Translational Sciences (NCATS), 2012) are described below.

About 490 (0.12%) of roughly 410,000 compounds were called active. Inconclusive results (about 1%) are left out. This is one part of a sample in which actives are shown more often than they occur. Calls come from the whole dose curve; as a rule, active = well fitted inhibition curve with a large enough effect; inconclusive = small, poorly fitted or top-dose-only effect; inactive = flat fitted curve, though single readings scatter.
% is set by controls: 0 for no effect and ±100 for the full control effect; potency is the fitted concentration of half-maximal effect.

For this experiment, the target named is pyruvate kinase (Trypanosoma brucei) (UniProt Q57TT1). The experiment can be described thus: qHTS of Trypanosoma Brucei Inhibitors. Note: nearly all actives have a fitted effect of over 50% in size. The settings on record: TbPYK enzyme, Kinase-Glo Plus ATP luminescence, 45 min; series mostly up to 76.8 µM; activity, negative = inhibition: at the top concentration. The source says:
Members of the Trypanosomatidae family of parasitic protozoans cause a spectrum of diseases throughout the tropical and subtropical world. Sleeping sickness, caused by two subspecies of Trypanosoma brucei, is endemic to areas of sub-Saharan Africa, while Chagas' disease, a manifestation of Trypanosoma cruzi infection, is prevalent throughout Central and South America. In addition, many species of Leishmania are responsible for a range of cutaneous and visceral diseases, causing ulcers, destructive lesions and kalaazar, a lethal infection of the viscera. These diseases cause severe public health and economic burdens on populations that are often already caught in a tragic cycle of poverty, poor nutrition and disease. Collectively, parasites of the trypanosomatid family infect 30 million people worldwide (~500 million live in endemic areas), and account for ~130K deaths annually. Existing treatments have developed little in the past 50 years, and suffer from toxicity, poor efficacy and resistance; the goal of this project is to develop lead drugs that will be suitable for entry into pre-clinical trials.
Glycolysis in axenically cultured T. cruzi, representing the intracellular pathogenic stage, is also essential for these parasites. {Engel, 1987} This project aims to discover and optimize selective inhibitors of the glycolytic enzyme pyruvate kinase (PYK) from Trypanosoma brucei, the parasite that causes sleeping sickness. […] Trypanosomatid PYKs show significant differences from their human counterparts including only 47-50% sequence identity and different allosteric and activation properties.{Callens, 1992} To this end, a qHTS was done against the MLSMR to discover inhibitors.
NIH Molecular Libraries Probe Production Network [MLPCN]
NIH Chemical Genomics Center [NCGC]
PI Name: Malcolm Walkinshaw, University of Edinburgh
2 uL of TbPYK/substrate buffer (columns 1-3, 5-48) are dispensed into Greiner white solid bottom 1536-well assay plates; column 4 receives only TEA buffer as 0x TbPYK controls. Compounds are then transferred via Kalypsys pin tool equipped with 1536-pin array (10 nL slotted pins, V&P Scientific, San Diego, CA). Following addition of compound, 2 uL of ADP (130 uM final concentration, all columns) is added to initiate the reaction. The plates are then incubated at room temperature for 45 minutes. Kinase-Glo Plus reagent is added (3 uL) and plates incubated for 10 minutes, before being transferred to a ViewLux high-throughput CCD imager (PerkinElmer) wherein single end-point measurements of luminescence are acquired using a clear filter. All reagents are diluted in an assay buffer consisting of 50 mM TEA (pH 7.2), 100 mM KCl, 10 mM MgCl2, 0.05% BSA and 0.01% Tween-20.
All screening operations will be performed on a fully integrated robotic system (Kalypsys, San Diego, CA) containing one RX-130 and two RX-90 anthropomorphic robotic arms (Staeubli, Duncan, SC). Library plates will be screened starting from the lowest and proceeding to the highest concentration. Vehicle-only plates, with DMSO being pin-transferred to columns 5-48, will be inserted uniformly at the beginning and the end of each library in order to monitor and record any shifts in the background, which can be affected by reagent dispensers or loss in enzyme activity over time. Screening data will be corrected, normalized, and concentration-effect relationships will be derived by using publicly-available curve fitting algorithms developed in-house (http://ncgc.nih.gov/pub/openhts).
For the molecule `Cc1cn([C@H]2CC(F)[C@@H](CO)O2)c(=O)[nH]c1=O` (stereo partly drawn), the “activity, negative = inhibition” value is 5.23% (inactive). Take `C[C@]12CC[C@@H]3c4ccc(O)cc4C[C@@H](CCCCCCCCCS(=O)CCCC(F)(F)C(F)(F)F)C3[C@@H]1CC[C@@H]2O` (stereo partly drawn): the “activity, negative = inhibition” value was -5.87% (inactive). With `CCCCC1C(=O)NC(=O)N(C2CCCCC2)C1=O` (stereo not drawn), the “activity, negative = inhibition” value is -8.38% (inactive). With `CC(C)NC(=O)N1CC[C@@]2(CCCN(C(=O)c3cccn3C)C2)C1`, the “activity, negative = inhibition” value is 6.56% (inactive). With `C[C@H]1C[C@H]2[C@@H]3CCC4=CC(=O)C=C[C@]4(C)[C@@H]3C(=O)C[C@]2(C)[C@@]1(O)C(=O)CO`, the “activity, negative = inhibition” value was -4.12% (inactive). As to `COCCn1c(=O)c(-c2cc(F)cc(F)c2)nc2cnc(N3CCNCC3)nc21`, the “activity, negative = inhibition” value was -4.63% (inactive). Regarding `O=C1c2c(O)cccc2[C@@H]([C@@H]2O[C@H](CO)[C@@H](O)[C@H](O)[C@H]2O)c2cc(CO)cc(O)c21`, the “activity, negative = inhibition” value is -15.8% (inactive). On to `CC(=O)CC(c1ccccc1)C1C(=O)Oc2ccccc2C1=O` (stereo not drawn), for which the “activity, negative = inhibition” value was -1.9% (inactive). As for `O=C(c1cnccn1)N1CCC2(CCN(Cc3cc(C(F)(F)F)cc(C(F)(F)F)c3)CC2)CC1`, the “activity, negative = inhibition” value is 0% (inactive). On to `Cn1cccc1C(=O)N1CCC2(CC1)CN(c1cccc(-c3ccccc3)c1)C2`, for which the “activity, negative = inhibition” value is -3.39% (inactive).

Regarding `O=C(c1ccncc1)N1CCC2(CCN(Cc3cc(C(F)(F)F)cc(C(F)(F)F)c3)CC2)CC1`, the “activity, negative = inhibition” value is 0% (inactive). Consider `CC[C@]1([C@H]2O[C@@H]([C@@H]3O[C@](O)(CO)[C@@H](C)C[C@H]3C)C[C@H]2C)CC[C@@H]([C@]2(C)CC[C@@]3(C[C@@H](O)[C@@H](C)[C@@H]([C@H](C)[C@H](OC)[C@H](C)C(=O)O)O3)O2)O1`, for which the “activity, negative = inhibition” value was -3.98% (inactive). Still for that read-out and setting: next, `O=C(c1cnccn1)N1CCC2(CCCN(Cc3ccccc3)C2)CC1`: -4.69% (inactive).

In the case of `O=C(Nc1cccc(F)c1)N1CC[C@@]2(CCCN(C(=O)Oc3ccccc3)C2)C1`, the “activity, negative = inhibition” value was -0.503% (inactive).

Turning to `CS(=O)(=O)N1CCC2(CC1)CN(Cc1ccccc1)C2`, the “activity, negative = inhibition” value is -1.13% (inactive). With `CCOc1ccc(N2C(=O)/C(=C/c3ccc(C)o3)N(C)C2=S)cc1`, the Potency is 28.2 µM (active). `CC1(C)O[C@@H]2C[C@@H]3[C@H]4C[C@@H](F)C5=CC(=O)C=C[C@]5(C)[C@@]4(F)[C@@H](O)C[C@]3(C)[C@]2(C(=O)CO)O1`: the “activity, negative = inhibition” value is -3.24% (inactive). Consider `Cc1ccnc(-n2sc3ccccc3c2=O)n1`, for which the Potency was 20 µM (active).

As for `COc1ccc(-c2oc3cc(OC)ccc3c2C(=O)c2ccc(C#N)cc2)cc1`, the “activity, negative = inhibition” value was 2% (inactive).

As for `COCCn1c(=O)c(CCc2ccccc2)nc2cnc(N3CCNCC3)nc21`, the “activity, negative = inhibition” value is -7.17% (inactive). For the molecule `CC(=O)O[C@]1(C(C)=O)CC[C@@H]2[C@@H]3C=C(C)C4=CC(=O)CC[C@@]4(C)[C@H]3CC[C@]21C`, the “activity, negative = inhibition” value is 0% [at 33.2 µM] (inactive). As to `O=c1c(CCc2ccccc2)nc2cncnc2n1C1CC1`, the “activity, negative = inhibition” value is -7.75% (inactive).

Regarding `CCNC[C@H](O)c1cccc(O)c1`, the “activity, negative = inhibition” value is -5.16% [at 33.2 µM] (inactive).

On to `COc1cc2c(cc1OC)[C@@H](Cc1cc(OC)c(OC)c(OC)c1)[N+](C)(CCCOC(=O)CC/C=C/CCC(=O)OCCC[N+]1(C)CCc3cc(OC)c(OC)cc3[C@H]1Cc1cc(OC)c(OC)c(OC)c1)CC2` (stereo partly drawn), for which the “activity, negative = inhibition” value is 2.34% (inactive). The same measure, in the same setting: for `O=c1c(-c2ccc(F)c(F)c2)nc2cncnc2n1-c1ccccc1` the value was -7.65% (inactive); for `COc1ccnc(C[S@@](=O)[C@@H]2Nc3ccc(OC(F)F)cc3N2)c1OC`, -17.7% (inactive); for `COCCn1c(=O)c(-c2ccc(OC)cc2)nc2cnc(Oc3cccc(Cl)c3)nc21`, 2.75% (inactive).

Consider `Cc1nnc(C(=O)NC(C)(C)c2nc(C(=O)NCc3ccc(F)cc3)c(O)c(=O)n2C)o1`, for which the “activity, negative = inhibition” value was -4.15% (inactive). In the case of `CC(C)Cn1c(=O)c2ccccc2n2c(-c3cccc(Cl)c3)nnc12`, the “activity, negative = inhibition” value is -6.77% (inactive). Consider `COc1ccc(-n2c(C)csc2=S)cc1`, for which the “activity, negative = inhibition” value was -1.59% (inactive). Consider `Cc1ccc(NC(=O)Cn2sc3ccccc3c2=O)cc1`, for which the Potency was 7.94 µM (active).

In the case of `CC(=O)Oc1ccc2c3c1OC1C(OC(C)=O)C=CC4[C@@H](C2)N(C)CC[C@]314` (stereo partly drawn), the “activity, negative = inhibition” value was -3.56% [at 157 µM] (inactive). For `COc1ccc(CNc2nc(-c3ccc(Cl)cc3)cc(C(F)(F)F)n2)cc1`, the “activity, negative = inhibition” value is 2.22% (inactive). With `O=C(Nc1cccc(C(F)(F)F)c1)c1cc(Br)cc(Br)c1O`, the “activity, negative = inhibition” value is 3.82% (inactive). Turning to `O=C(c1cc(C(F)(F)F)cc(C(F)(F)F)c1)N1CCC[C@@]2(CCN(c3ccccn3)C2)C1`, the “activity, negative = inhibition” value was 4.4% (inactive). For `CCOC(=O)C1CCCN(S(=O)(=O)c2cc(-c3cc(C)no3)ccc2OC)C1` (stereo not drawn), the “activity, negative = inhibition” value is 2.51% (inactive). Consider `O=c1c(-c2cc(F)cc(F)c2)nc2cnc(Oc3ccccc3)nc2n1C[C@H]1CCCO1`, for which the “activity, negative = inhibition” value is -5.6% (inactive). For the molecule `Nc1ccccc1SC(C[N+](=O)[O-])c1ccccc1` (stereo not drawn), the Potency is 12.6 µM (active).

Regarding `COc1ccc(-c2cn(-c3ccc(C)cc3)c(=O)n2CC(=O)Nc2ccc(OC)c(OC)c2)cc1`, the “activity, negative = inhibition” value was 8.82% (inactive). On to `COc1cc(C[C@H]2NCCc3cc(O)c(O)cc32)cc(OC)c1OC`, for which the “activity, negative = inhibition” value is 1.09% (inactive).

`CC(=O)N1CCC2(CC1)CCN(c1ccncc1)CC2`: the “activity, negative = inhibition” value is -7.23% (inactive). With `O=C(O)CCC(=O)O`, the “activity, negative = inhibition” value is -2.93% (inactive). Consider `CS(=O)(=O)N1CCC[C@@]2(CCN(c3ccncc3)C2)C1`, for which the “activity, negative = inhibition” value is 0.396% (inactive).
